About 83,000 compounds went through this panel and 20% of them were active in at least one assay; those are over-represented in the sample as a whole.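 Each cell line was grown in a 96-well plate and treated with one concentration of compound for 48 hours. Values below 10 were considered active.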 Values without a mark were called inactive. Calls of active or inactive are those of the source.
Tests used:
Assay in all cases: NCI-60 one-dose screen, 48 h (100 = growth as untreated, 0 = no growth, -100 = all killed)
Settings in all cases: 10 µM unless noted
SK-MEL-2 melanoma = system: SK-MEL-2 melanoma
EKVX NSCLC = system: EKVX NSCLC
SN12C renal = system: SN12C renal
UO-31 renal = system: UO-31 renal
TK-10 renal = system: TK-10 renal
ACHN renal = system: ACHN renal
CAKI-1 renal = system: CAKI-1 renal
A498 renal = system: A498 renal
CCRF-CEM leukemia = system: CCRF-CEM leukemia
MOLT-4 leukemia = system: MOLT-4 leukemia
SR leukemia = system: SR leukemia
RPMI-8226 leukemia = system: RPMI-8226 leukemia
OVCAR-8 ovarian = system: OVCAR-8 ovarian
OVCAR-5 ovarian = system: OVCAR-5 ovarian
SK-OV-3 ovarian = system: SK-OV-3 ovarian
IGROV1 ovarian = system: IGROV1 ovarian
OVCAR-3 ovarian = system: OVCAR-3 ovarian
HS 578T breast = system: HS 578T breast
NCI/ADR-RES ovarian = system: NCI/ADR-RES ovarian

SMILES | growth (SK-MEL-2 melanoma) | growth (EKVX NSCLC) | growth (SN12C renal) | growth (UO-31 renal) | growth (TK-10 renal) | growth (ACHN renal) | growth (CAKI-1 renal) | growth (A498 renal) | growth (CCRF-CEM leukemia) | growth (MOLT-4 leukemia) | growth (SR leukemia) | growth (RPMI-8226 leukemia) | growth (OVCAR-8 ovarian) | growth (OVCAR-5 ovarian) | growth (SK-OV-3 ovarian) | growth (IGROV1 ovarian) | growth (OVCAR-3 ovarian) | growth (HS 578T breast) | growth (NCI/ADR-RES ovarian)
COc1ccc(/C=C/C=C\C(=O)c2ccc(-n3ccnc3)cc2)cc1 | 108% | 96.6% | 90.7% | 73.9% | 96.3% | 94.4% | 90.9% | 73.3% | 80.2% | 75% | 82.1% | 71.5% | 86.4% | 103% | 97% | 93.5% | 96.7% | 91.1% | 104%
O=C(Nc1ccc(Oc2ccc(F)cc2)c(Cl)c1)c1cccnn1 | 77.7% | 75% | 63.8% | 55% | 64.4% | 73.7% | 54.8% | 61.1% | 75.1% | 59.8% | 97.6% | 62.6% | 71.3% | 84% | 88.8% | 97.6% | 73.6% | 95.6% | 69.4%
CC[C@]12C=CCN3CC[C@@]4(c5ccc(OC)cc5N(C)[C@H]4[C@@](O)(C(=O)OC)[C@@H]1OC(=O)CCC(=O)O[C@H]1CC[C@H]4[C@@H]5CCC6=CC(=O)CC[C@@H]6[C@H]5CC[C@]14C)[C@@H]32 | -79.8% [100 µM] (active) | 16.1% [100 µM] | 7.65% [100 µM] (active) | -7.86% [100 µM] (active) | 12.4% [100 µM] | -0.641% [100 µM] (active) | 6.42% [100 µM] (active) | -15.8% [100 µM] (active) | 5.61% [100 µM] (active) | -6.15% [100 µM] (active) | 10.5% [100 µM] | -22.1% [100 µM] (active) | 26.4% [100 µM] | 23.7% [100 µM] | 13.2% [100 µM] | -46.3% [100 µM] (active) | 8.48% [100 µM] (active) | 4.75% [100 µM] (active) | 10.8% [100 µM]

Source: PubChem BioAssay (NCI)
